Assay results taken from PubChem BioAssay (EPA / NIEHS).
Results filed as inconclusive are left out. Active and inactive are the calls of the source. Rule for the calls: active = hit-call score of the fitted dose curve at least 0.9, where 1 is the maximum; inconclusive = response in the unintended direction; inactive = score below 0.9.

Experiments:
[1] = TOX21_p53_BLA_p2_viability: Viability Assessment in the Tox21 HCT-116 p53 Agonism Beta-lactamase Assay, Phase 2 (AID 2283591);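 note: compound exposure lasted 16 h at 37 °C; actives lower the ATP signal meaning cytotoxicity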
Method in brief: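 Cytotoxicity readout: CellTiter-Glo ATP luminescence, 30 min at room temperature, after the beta-lactamase read. Cells were HCT116 exposed 16 h at 37C to compounds pin-transferred at 217-fold dilution from DMSO stocks.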

[2] = target: Cellular tumor antigen p53 (Homo sapiens) (UniProt P04637); test: TOX21_p53_BLA_p2_ratio: Tox21 HCT-116 p53 Agonism Beta-lactamase Assay, Ratio, Phase 2 (AID 2283592)
Chain of Cellular tumor antigen p53 (Homo sapiens) (P04637 whole entry, looked up): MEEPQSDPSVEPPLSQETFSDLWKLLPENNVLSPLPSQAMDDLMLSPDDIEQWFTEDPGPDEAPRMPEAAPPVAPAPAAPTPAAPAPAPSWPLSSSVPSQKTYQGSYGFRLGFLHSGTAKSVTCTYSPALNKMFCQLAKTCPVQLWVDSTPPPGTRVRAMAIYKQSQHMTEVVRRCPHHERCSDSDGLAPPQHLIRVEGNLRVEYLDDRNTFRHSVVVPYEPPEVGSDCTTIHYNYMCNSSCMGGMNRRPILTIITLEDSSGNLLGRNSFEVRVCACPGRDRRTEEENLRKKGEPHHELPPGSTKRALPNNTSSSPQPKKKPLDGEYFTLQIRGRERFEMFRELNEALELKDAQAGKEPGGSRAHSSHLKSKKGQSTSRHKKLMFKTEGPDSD
Method in brief: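 Plated HCT116 p53-bla cells (4000/well) received compound after 5 h, then 16 h at 37C/5% CO2. CCF4-AM added, 2 h RT. Ratio of 460 to 530 nm emission taken as the p53 reporter signal.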

[3] = TOX21_p53_BLA_p3_viability: Viability Assessment in the Tox21 HCT-116 p53 Agonism Beta-lactamase Assay, Phase 3 (AID 2283593);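 note: cells exposed to compound for 16 h before reading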
Method in brief: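 Cellular ATP was quantified by CellTiter-Glo luminescence, read after 30 min at room temperature. Beforehand, HCT116 cells (4000/well) received compound 5 h post-seeding, 217-fold diluted from DMSO, then incubated 16 h at 37C.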

[4] = target: Cellular tumor antigen p53 (Homo sapiens) (UniProt P04637); test: TOX21_p53_BLA_p3_ratio: Tox21 HCT-116 p53 Agonism Beta-lactamase Assay, Ratio, Phase 3 (AID 2283596)
Method in brief: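 Cells were seeded at 4000/well, rested 5 h at 37C, then dosed with DMSO compound solutions (217-fold dilution) for 16 h. CCF4-AM substrate was loaded for 2 h at room temperature, and the 460/530 nm emission ratio was fitted for gain of signal versus DMSO.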

[5] = TOX21_p53_BLA_p4_viability: Viability Assessment in the Tox21 HCT-116 p53 Agonism Beta-lactamase Assay, Phase 4 (AID 2283597);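 note: hits lower the luminescence signal meaning cytotoxicity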
Method in brief: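 Readout: ATP luminescence (CellTiter-Glo), measured 30 min after reagent addition at RT. The reagent followed a 2 h CCF4-AM incubation, and the cells had been exposed to compound for 16 h at 37C.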

[6] = target: Cellular tumor antigen p53 (Homo sapiens) (UniProt P04637); test: TOX21_p53_BLA_p5_ratio: Tox21 HCT-116 p53 Agonism Beta-lactamase Assay, Ratio, Phase 5 (AID 2283599)
Method in brief: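 Beta-lactamase reporter ratio (blue 460 nm over green 530 nm, 405 nm excitation) after 2 h CCF4-AM loading, in HCT-116 cells exposed 16 h at 37 C to compounds pinned at 217-fold dilution. Increases relative to DMSO baseline scored.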

[7] = TOX21_p53_BLA_p5_viability: Viability Assessment in the Tox21 HCT-116 p53 Agonism Beta-lactamase Assay, Phase 5 (AID 2283600)
Method in brief: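 Workflow: seed 4000 cells per well, wait 5 h, add compounds (DMSO, 217-fold dilution), incubate 16 h, load CCF4-AM 2 h, add CellTiter-Glo, read luminescence after 30 min.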

[8] = target: Cellular tumor antigen p53 (Homo sapiens) (UniProt P04637); test: TOX21_p53_BLA_p4_ratio: Tox21 HCT-116 p53 Agonism Beta-lactamase Assay, Ratio, Phase 4 (AID 2283601)
Method in brief: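 Signal is the blue/green (460nm/530nm) ratio of cleaved versus uncleaved CCF4-AM substrate, read after 2 h substrate loading. Cells were HCT116 carrying the p53-responsive beta-lactamase reporter, dosed 16 h at 37C, 5% CO2; CellTiter-Glo measured in parallel.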

Measured: AC50

Cc1nc(NS(=O)(=O)c2ccc(N)cc2)nc(C)c1Br
not listed: [8]
inactive: all other assays above

Cc1cccc(CN2CCN(C(c3ccccc3)c3ccc(Cl)cc3)CC2)c1 (stereo unspecified)
not listed: [8]
inactive: all other assays above

CC(=O)OC(C)C[N+](C)(C)C (stereo unspecified)
not listed: [8]
inactive: all other assays above

COc1ccc2c(c1)OC(C)(C)C(c1ccccc1)C2c1ccc(OCCN2CCCC2)cc1 (stereo unspecified)
inactive: [1] | [2]
active: [3] 35.3 µM | [4] 43.8 µM | [5] 43.5 µM | [6] 36.7 µM | [7] 33.5 µM

C=CCn1c(=O)n(CC=C)c(=O)n(CC=C)c1=O
not listed: [8]
inactive: all other assays above

Cc1c(C)n(CCN(C)C)c2ccc(C(=O)OCCN(C)C)cc12
active: [8] 40.2 µM
inactive: all other assays above

Cc1ccsc1C(=CCCN1CCC[C@@H](C(=O)O)C1)c1sccc1C
not listed: [8]
inactive: all other assays above

O=c1cc(CO)occ1O
not listed: [8]
inactive: all other assays above

CCCCCCCCOc1ccc(C(=O)O)cc1
active: [3] 45.7 µM | [4] 79.4 µM
not listed: [8]
inactive: all other assays above

CCCCCCCCOc1ccccc1C(=O)Nc1ccc(C(=O)OCC[N+](C)(CC)CC)cc1
active: [1] 28.9 µM | [3] 30.5 µM | [5] 19 µM | [7] 32.8 µM
inactive: all other assays above

CC(CO)(CO)C(=O)O
not listed: [8]
inactive: all other assays above

CO/N=C(\C(=O)N[C@@H]1C(=O)N2C(C(=O)O)=C(CSC(=O)c3ccco3)CS[C@H]12)c1csc(N)n1
not listed: [8]
inactive: all other assays above

CCCCCCCCCCCC(=O)N(CCO)CCO
not listed: [8]
inactive: all other assays above

CCOC(=O)c1cc(-c2ccccc2)nc2ccc(C)cc12
not listed: [8]
inactive: all other assays above

OC[C@H]1O[C@@H](O[C@H]2[C@H](O)[C@@H](O)C(O)O[C@@H]2CO)[C@H](O)[C@@H](O)[C@@H]1O (stereo partly specified)
not listed: [8]
inactive: all other assays above

CCCOC(C(=O)OC1CCN(C)CC1)(c1ccccc1)c1ccccc1
not listed: [8]
inactive: all other assays above

CN(C)[C@@H]1C(=O)C(C(=O)NCN2CCCC2)=C(O)[C@@]2(O)C(=O)C3=C(O)c4c(O)cccc4[C@@](C)(O)C3C[C@@H]12 (stereo partly specified)
inactive: all assays above

CCCCc1oc2ccc(NS(C)(=O)=O)cc2c1C(=O)c1ccc(OCCCN(CCCC)CCCC)cc1
inactive: [2] | [6] | [7]
active: [1] 34.7 µM | [3] 34.6 µM | [4] 43.7 µM | [5] 23.7 µM | [8] 43.1 µM

N/C(=N\N=Cc1ccc(Cl)cc1)NN=Cc1ccc(Cl)cc1
active: [3] 42.7 µM | [4] 37.6 µM
not listed: [8]
inactive: all other assays above

CC(C)=CCC/C(C)=C/CC/C(C)=C/CC/C(C)=C/CC1=C(C)C(=O)c2ccccc2C1=O
not listed: [8]
inactive: all other assays above

CC=C(C)C#N
not listed: [8]
inactive: all other assays above

O=C1CCCCO1
not listed: [8]
inactive: all other assays above

CC(C)[C@H](N)C(=O)OCC(CO)OCn1cnc2c(=O)[nH]c(N)nc21 (stereo partly specified)
not listed: [8]
inactive: all other assays above

Nc1ccc(F)cc1F
not listed: [8]
inactive: all other assays above

COc1c(Br)cc(Br)c(C)c1Br
inactive: all assays above

CC(C)(C)c1cc(CO)cc(C(C)(C)C)c1O
not listed: [8]
inactive: all other assays above

Clc1ccc(Cn2c(CN3CCCC3)nc3ccccc32)cc1
not listed: [8]
inactive: all other assays above

CCN(CC)CCOc1ccc(-c2nc3cc(Cl)ccc3s2)cc1
active: [1] 44.8 µM | [5] 36.3 µM
inactive: all other assays above

CC(C)c1ccc2oc3nc(N)c(C(=O)O)cc3c(=O)c2c1
not listed: [8]
inactive: all other assays above

CC(C)(C#N)Nc1nc(Cl)nc(NC2CC2)n1
inactive: all assays above

CCC(=O)c1ccc(O)cc1
not listed: [8]
inactive: all other assays above

OCCN1CCN(CCCN2c3ccccc3Sc3ccc(C(F)(F)F)cc32)CC1
active: [5] 33.5 µM | [8] 40.9 µM
inactive: all other assays above

Cc1cc(O)c2c(O)c3c(O)cccc3cc2c1
not listed: [8]
inactive: all other assays above

CC(C)C(=O)OCC(=O)[C@@]12O[C@H](C3CCCCC3)O[C@@H]1C[C@H]1[C@@H]3CCC4=CC(=O)C=C[C@]4(C)[C@H]3[C@@H](O)C[C@@]12C
not listed: [8]
inactive: all other assays above

CC(O)COC(C)(C)C (stereo unspecified)
inactive: all assays above

CCCCCCCCC1CO1 (stereo unspecified)
inactive: all assays above

NC(=O)C(=O)NN=Cc1ccc([N+](=O)[O-])o1
active: [2] 39.8 µM | [5] 42.3 µM | [6] 37.1 µM | [8] 41.8 µM
inactive: all other assays above

O=C(O)c1ccc(-n2nc(-c3ccccc3O)nc2-c2ccccc2O)cc1
inactive: all assays above

CS(=O)(=O)Nc1ccc([N+](=O)[O-])cc1Oc1ccccc1
inactive: all assays above

C[C@@H](O[C@H]1OCCN(Cc2n[nH]c(=O)[nH]2)[C@H]1c1ccc(F)cc1)c1cc(C(F)(F)F)cc(C(F)(F)F)c1
inactive: [2] | [4]
active: [1] 31.3 µM | [3] 33.4 µM | [5] 29.1 µM | [6] 34.2 µM | [7] 37.5 µM | [8] 35.1 µM

CCCN(CCc1cccs1)[C@H]1CCc2c(O)cccc2C1
inactive: all assays above

Cc1c(-c2ccccc2)oc2c(C(=O)OCCN3CCCCC3)cccc2c1=O
inactive: all assays above

CCOc1cc([N+](=O)[O-])c(OCC)cc1N1CCOCC1
inactive: all assays above

C=CCNC(N)=S
inactive: all assays above

CC(C)(C)C(=O)C(Oc1ccc(Cl)cc1)n1ccnc1 (stereo unspecified)
inactive: all assays above

C=CC[C@@H]1/C=C(\C)C[C@H](C)C[C@H](OC)[C@H]2O[C@@](O)(C(=O)C(=O)N3CCCC[C@H]3C(=O)O[C@H](/C(C)=C/[C@@H]3CC[C@@H](O)[C@H](OC)C3)[C@H](C)[C@@H](O)CC1=O)[C@H](C)C[C@@H]2OC
active: [1] 36.5 µM | [5] 35.9 µM | [6] 36.8 µM | [7] 40.5 µM
inactive: [2] | [3] | [4] | [8]

O[C@@H](CNC[C@H](O)[C@H]1CCc2cc(F)ccc2O1)[C@@H]1CCc2cc(F)ccc2O1
active: [1] 34.9 µM | [5] 33.5 µM | [6] 37.1 µM | [7] 43.1 µM | [8] 43.4 µM
inactive: [2] | [3] | [4]

C[C@@H]1CCC2[C@@H](C)[C@@H](O)O[C@@H]3O[C@@]4(C)CC[C@@H]1[C@@]23OO4 (stereo partly specified)
inactive: all assays above

CCc1oc2ccccc2c1C(=O)c1cc(I)c(O)c(I)c1
active: [1] 23 µM | [2] 7.59 µM | [3] 26.1 µM | [4] 20.8 µM | [5] 11 µM | [7] 24.1 µM | [8] 6.73 µM
inactive: [6]
